For assay [1], the target named is Cytochrome P450 3A4 (Homo sapiens) (UniProt P08684). Kind of assay: qHTS Assay for Activators of Cytochrome P450 3A4 (AID 885). Note: nearly all actives have a fitted effect of over 65% in size. In outline:
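CYP3A4 activity: Luciferin-PPXE O-dealkylation, 25uM substrate, 200mM KPO4, RT throughout. Read-out is luciferase luminescence; higher values reflect activation.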

Assay [2] is described as follows: Confirmation and Secondary Assay for Modulators of Hemoglobin Beta Chain Splicing at IVS2 654 locus (AID 910).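 Note: HeLa cells stably carrying EGFP split by mutant beta-globin IVS2-654 intron; % of control where 0% means no effect.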 In outline: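 HeLa cells stably expressing EGFP interrupted by β-globin IVS2-654 intron, seeded overnight in Opti-MEM/2% FCS, then treated 2 days at 37 °C. Restored splicing read as total peak GFP intensity per well by laser scanning cytometry (488 nm excitation, 500–520 nm emission); 500 nM antisense PNA as control.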

Assay [3] in a line: Confirmation and Secondary Assay for Modulators of Hemoglobin Beta Chain Splicing at IVS2 705 locus (AID 930).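 Note: HeLa cells stably expressing the EGFP-705 splicing reporter; GFP fluorescence per well restored by corrected splicing of the IVS2-705 intron in EGFP; % of control where 0% means no effect.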 In outline:
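Assay measures total GFP intensity per well in HeLa EGFP-705 cells after 2 days with compound; mis-splicing normally truncates EGFP, so fluorescence indicates corrected splicing.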

A short description of assay [4]: qHTS Assay for Lipid Storage Modulators (AID 1519; calls by dose curve; for activity change, negative = inhibition: % is set by controls: 0 for no effect and ±100 for the full control effect). Particulars: Drosophila S3 cells, BODIPY lipid droplet/cell ratio, laser cytometry, cells loaded with oleic acid; for activity change, negative = inhibition: at 57.5 µM (top of the series). An outline of the steps: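 Cells seeded at 5,000 per well were treated with compounds over a concentration series and loaded with oleic acid (400 uM, as added). Lipid droplet fluorescence (488 nm excitation, 500-530 nm channel) was read by laser-scanning cytometry and normalized to 20 uM Triacsin C.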
On the technique in general: Quantitative high-throughput screening tests each substance at several concentrations.

Assay [5] has as its target Cytochrome P450 3A4 (Homo sapiens) (UniProt P08684). Briefly: qHTS Assay for Inhibitors and Substrates of Cytochrome P450 3A4 (AID 884). Note: % is set by controls: 0 for no effect and ±100 for the full control effect; nearly all actives have a fitted effect of over 50% in size. In outline: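 Luminescent readout of luciferin produced by CYP3A4 (20 nM) dealkylation of Luciferin-PPXE, 25 uM (its KM). NADPH-driven reaction ran 60 min at RT after 10 min compound preincubation; data scaled to 57 uM ketoconazole as 100% inhibition.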

Where [6] appears, read: measured here: cell count channel max response.
Where [7] appears, read: measured here: lipid channel max response.

Records with an inconclusive call do not appear. The source made the active and inactive calls. Unless noted, calls come from the whole dose curve; as a rule, active = well fitted curve in the direction sought with a large enough effect; inconclusive = small, poorly fitted or top-dose-only effect, or another doubt; inactive = no such curve, though single readings can be large; an effect the other way counts as inactive or inconclusive.

Sequence of Cytochrome P450 3A4 (Homo sapiens) (P08684 whole entry, looked up): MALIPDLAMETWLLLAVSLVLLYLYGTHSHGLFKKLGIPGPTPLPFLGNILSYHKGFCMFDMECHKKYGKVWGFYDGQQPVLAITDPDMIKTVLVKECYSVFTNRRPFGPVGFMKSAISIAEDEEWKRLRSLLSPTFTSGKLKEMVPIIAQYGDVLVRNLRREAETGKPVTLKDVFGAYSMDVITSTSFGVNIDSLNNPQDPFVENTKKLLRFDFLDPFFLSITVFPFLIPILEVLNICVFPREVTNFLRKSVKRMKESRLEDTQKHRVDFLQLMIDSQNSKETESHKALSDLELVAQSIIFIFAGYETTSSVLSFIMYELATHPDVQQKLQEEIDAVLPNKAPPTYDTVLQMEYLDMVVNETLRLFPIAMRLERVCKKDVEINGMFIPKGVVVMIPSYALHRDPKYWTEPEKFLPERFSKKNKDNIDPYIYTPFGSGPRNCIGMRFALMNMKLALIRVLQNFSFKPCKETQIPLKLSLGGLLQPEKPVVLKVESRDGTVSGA

`CC(C)=CCc1c2c(c(O)c3c(=O)c(O)c(-c4ccccc4)oc13)C=CC(C)(C)O2`: the Potency result in assay [1], in assay [2] and in assay [3] was “inactive” throughout. For the same compound, the activity change, negative = inhibition in assay [4] is 0.956% (inactive). For the same compound, the values for the max response in assay [4] (setting [6]) and in assay [4] (setting [7]) were -0.903% and -0.353%, respectively.
Take `CC(=O)OC1CC2C(C)(C)C(O)CCC2(C)C2CC[C@]3(C)C(=CC(=O)OC3c3ccoc3)C12C` (some centres undefined): the Potency entry in assay [1], in assay [2] and in assay [3] was “inactive” in each case. Besides, in assay [4], the activity change, negative = inhibition is -0.0065% (inactive). Further, the results for the max response in assay [4] (setting [6]) and in assay [4] (setting [7]) were -9.39% and -0.419%, respectively.
For `Cc1cn(C2CC(N=[N+]=[N-])C(CO)O2)c(=O)[nH]c1=O` (centres undefined), the Potency entry in assay [2] and in assay [3] was “inactive” in each case. Moreover, in assay [4], the activity change, negative = inhibition is 9.63% (inactive). Further, the max response is 4.71% in assay [4] (setting [6]) and 18.1% in assay [4] (setting [7]).
As for `CC(C)=CCC/C(C)=C/COc1ccc2ccc(=O)oc2c1`, the Potency result in assay [1] and in assay [3] was “inactive” throughout. Moreover, the activity change, negative = inhibition in assay [4] was -1.25% (inactive). Besides, the max response in assay [4] (setting [6]) was found to be 27.3%; in assay [4] (setting [7]), 28.1%.
Consider `CC(C)CCCC(C)C1CCC2C3CC(O)[C@@]4(O)CC(O)CC[C@@]4(C)C3CC[C@@]12C` (some centres undefined), for which the Potency entry in assay [5], in assay [2] and in assay [3] was “inactive” each time. Further, the activity change, negative = inhibition in assay [4] is 4.13% (inactive). For the same compound, the max response in assay [4] (setting [6]) stood at 10.2%; in assay [4] (setting [7]), 14.9%.
With `O=C(/C=C/c1ccccc1)c1ccc(O)cc1O`, the Potency entry in assay [1], in assay [2] and in assay [3] was “inactive” each time. In addition, the activity change, negative = inhibition in assay [4] is -11.9% (inactive). For the same compound, the values for the max response in assay [4] (setting [6]) and in assay [4] (setting [7]) were 1.3% and -11.1%, respectively.
On to `C/C(=C\CO)CCC(C)CCCC(C)CCCC(C)C` (centres undefined), for which the Potency entry in assay [5], in assay [2] and in assay [3] was “inactive” each time. For the same compound, the activity change, negative = inhibition in assay [4] is 6.09% (inactive). Moreover, the figures for the max response in assay [4] (setting [6]) and in assay [4] (setting [7]) were 8.07% and 14.9%, respectively.
Take `O=c1c(O)c(-c2ccccc2)oc2ccccc12`: the Potency result in assay [1], in assay [2] and in assay [3] was “inactive” throughout. Also, the activity change, negative = inhibition in assay [4] was 0.0192% (inactive). Also, the max response in assay [4] (setting [6]) was -10%; in assay [4] (setting [7]) it was -11.2%.
For the compound `C#CCCCCCCCCCCCC(O)CC(O)CO` (centres undefined), the Potency result in assay [1], in assay [2] and in assay [3] was “inactive” throughout. Moreover, in assay [4], the activity change, negative = inhibition is 15.6% (inactive). Also, the max response in assay [4] (setting [6]) amounted to 3.34%; in assay [4] (setting [7]), 18.3%.
`COc1cc(O)c(C(=O)/C=C/c2ccccc2)c(OC)c1`: the Potency result in assay [1], in assay [2] and in assay [3] was “inactive” each time. Further, the activity change, negative = inhibition in assay [4] is -11.9% (inactive). Also, the max response in assay [4] (setting [6]) is 2.78%; in assay [4] (setting [7]) it was -7.25%.
For `CCCCCCCCCCCCCCC(C(=O)O)C(O)(CC(=O)OC)C(=O)O` (centres undefined), the Potency result in assay [5] and in assay [3] was “inactive” each time. In assay [4], the activity change, negative = inhibition was 5.93% (inactive). Besides, the values for the max response in assay [4] (setting [6]) and in assay [4] (setting [7]) were 16.5% and 25.2%, respectively.
As for `CC(C)c1c(O)ccc2c1CCC1[C@@](C)(CO)CCC[C@@]21C` (some centres undefined), the Potency entry in assay [1], in assay [2] and in assay [3] was “inactive” in each case. The activity change, negative = inhibition in assay [4] is 10.8% (inactive). Moreover, the max response in assay [4] (setting [6]) worked out at 14.4%; in assay [4] (setting [7]), 26.5%.
For the compound `CCCCCc1c2c(cc(O)c1C(=O)O)OC(=O)c1c(cc(OC)cc1C(=O)CCCC)O2`, the Potency result in assay [1], in assay [2] and in assay [3] was “inactive” each time. For the same compound, the activity change, negative = inhibition in assay [4] was 7.58% (inactive). For the same compound, the max response in assay [4] (setting [6]) was 12.3%; in assay [4] (setting [7]), 21.9%.
As for `CC(=O)OC[C@@]1(O)C[C@]23CCC4c5ccoc5CC[C@@]4(C)C2CCC1C3` (some centres undefined), the Potency entry in assay [1], in assay [2] and in assay [3] was “inactive” in each case. The activity change, negative = inhibition in assay [4] is 6.91% (inactive). The results for the max response in assay [4] (setting [6]) and in assay [4] (setting [7]) were 7.17% and 15.2%, respectively.
Turning to `CCc1ccc2c(O)c3c(cc2c1C(=O)OC)C(=O)c1c(O)ccc(O)c1C3=O`, the Potency result in assay [5], in assay [2] and in assay [3] was “inactive” each time. For the same compound, the activity change, negative = inhibition in assay [4] was 12.8% (inactive). The max response turned out to be 5.77% in assay [4] (setting [6]) and 24.1% in assay [4] (setting [7]).
Turning to `C=CC(C1=CC(=O)C(OC)=CC1=O)c1ccc(O)cc1` (centres undefined), the Potency result in assay [1], in assay [2] and in assay [3] was “inactive” each time. The activity change, negative = inhibition in assay [4] was 12.9% (inactive). Besides, the max response in assay [4] (setting [6]) came to 1.65%; in assay [4] (setting [7]) it was 16.7%.
In the case of `COc1cc(O)cc(/C=C/c2ccccc2)c1`, the Potency entry in assay [1], in assay [2] and in assay [3] was “inactive” each time. The activity change, negative = inhibition in assay [4] was 5.85% (inactive). The values for the max response in assay [4] (setting [6]) and in assay [4] (setting [7]) were -8.15% and -0.333%, respectively.
